According to publication PMC12820563, “FoxP3 forms a head-to-head dimer in vivo and stabilizes its multimerization on adjacent microsatellites”:
In all, about 16,000 sequences were measured (“rpm ratio (pull-down/input)”: median about 0.94, highest 2% from about 1.7 on). Only a selection was taken, and the highest values are over-represented in it overall.

molecular target: T1, MBP-FoxP1dN (Mus musculus, UniProt P58462 326-579); experiment: PD-seq (MBP pull-down with sequencing); 20 mM Tris-HCl pH 7.5, 100 mM NaCl, 1.5 mM MgCl2, 0.4 uM protein, 0.1 uM dsDNA library, 30 min, room temperature, amylose pull-down; high values mean tight binding; conditions: protein: recombinant; tags: His6-MBP; chain copies: 2; dsDNA, one strand shown
T1 sequence: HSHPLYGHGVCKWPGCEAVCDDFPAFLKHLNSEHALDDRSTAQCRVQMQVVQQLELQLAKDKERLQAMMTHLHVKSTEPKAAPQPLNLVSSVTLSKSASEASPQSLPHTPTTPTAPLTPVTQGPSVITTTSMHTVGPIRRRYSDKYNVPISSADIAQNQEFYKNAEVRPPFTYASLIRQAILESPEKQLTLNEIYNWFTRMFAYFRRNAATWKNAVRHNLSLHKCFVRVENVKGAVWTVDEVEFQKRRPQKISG
In short: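 Protein and DNA were mixed at 0.4 µM and 0.1 µM and held for 30 min at room temperature in Tris pH 7.5 buffer with NaCl and MgCl2; the protein was a His6-MBP-tagged, N-terminally truncated mouse FoxP3 or FoxP1 fragment from E. coli, and the DNA a Klenow-filled double-stranded degenerate library. Amylose resin captured the complexes, which were washed three times. Binding is read as reads-per-million enrichment of pull-down versus input after Illumina sequencing, with replicates pooled.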

Sequence	binding signal
GATGATTGTTCTCCCAGCTGATGAATTGCGATAATCGAGTAAACAAATTTTCCTAATCTTTCTGTTCAAGCGCCATCTAC	1.43 RPM ratio (pull-down/input)
GATGATTGTTCTCCCAGCTGATGAATTATGTTCGTCGAGTAAACAAATTTTCCTAATCTTTCTGTTCAAGCGCCATCTAC	1.06 RPM ratio (pull-down/input)
GATGATTGTTCTCCCAGCTGATGAATTGTATTTATCGAGTAAACAAATTTTCCTAATCTTTCTGTTCAAGCGCCATCTAC	2.72 RPM ratio (pull-down/input)
GATGATTGTTCTCCCAGCTGATGAATTATAACCCTCGAGTAAACAAATTTTCCTAATCTTTCTGTTCAAGCGCCATCTAC	0.997 RPM ratio (pull-down/input)
GATGATTGTTCTCCCAGCTGATGAATTGGCCAACTCGAGTAAACAAATTTTCCTAATCTTTCTGTTCAAGCGCCATCTAC	0.833 RPM ratio (pull-down/input)
GATGATTGTTCTCCCAGCTGATGAATTCCAGGCTTCGAGTAAACAAATTTTCCTAATCTTTCTGTTCAAGCGCCATCTAC	0.758 RPM ratio (pull-down/input)
GATGATTGTTCTCCCAGCTGATGAATTGTGGTTATCGAGTAAACAAATTTTCCTAATCTTTCTGTTCAAGCGCCATCTAC	1.27 RPM ratio (pull-down/input)
GATGATTGTTCTCCCAGCTGATGAATTGATTATTTCGAGTAAACAAATTTTCCTAATCTTTCTGTTCAAGCGCCATCTAC	1.39 RPM ratio (pull-down/input)
GATGATTGTTCTCCCAGCTGATGAATTAGGTGGGTCGAGTAAACAAATTTTCCTAATCTTTCTGTTCAAGCGCCATCTAC	0.78 RPM ratio (pull-down/input)
GATGATTGTTCTCCCAGCTGATGAATTGTTTTGGTCGAGTAAACAAATTTTCCTAATCTTTCTGTTCAAGCGCCATCTAC	2.02 RPM ratio (pull-down/input)
GATGATTGTTCTCCCAGCTGATGAATTATGATTATCGAGTAAACAAATTTTCCTAATCTTTCTGTTCAAGCGCCATCTAC	1.51 RPM ratio (pull-down/input)
GATGATTGTTCTCCCAGCTGATGAATTCCTATTTTCGAGTAAACAAATTTTCCTAATCTTTCTGTTCAAGCGCCATCTAC	1.86 RPM ratio (pull-down/input)
GATGATTGTTCTCCCAGCTGATGAATTAGAAAGTTCGAGTAAACAAATTTTCCTAATCTTTCTGTTCAAGCGCCATCTAC	0.938 RPM ratio (pull-down/input)
GATGATTGTTCTCCCAGCTGATGAATTCACGCTGTCGAGTAAACAAATTTTCCTAATCTTTCTGTTCAAGCGCCATCTAC	0.895 RPM ratio (pull-down/input)
GATGATTGTTCTCCCAGCTGATGAATTTTGAATTTCGAGTAAACAAATTTTCCTAATCTTTCTGTTCAAGCGCCATCTAC	0.984 RPM ratio (pull-down/input)
GATGATTGTTCTCCCAGCTGATGAATTTACAAAATCGAGTAAACAAATTTTCCTAATCTTTCTGTTCAAGCGCCATCTAC	1.74 RPM ratio (pull-down/input)
GATGATTGTTCTCCCAGCTGATGAATTGACCGAGTCGAGTAAACAAATTTTCCTAATCTTTCTGTTCAAGCGCCATCTAC	0.835 RPM ratio (pull-down/input)
GATGATTGTTCTCCCAGCTGATGAATTGATTACATCGAGTAAACAAATTTTCCTAATCTTTCTGTTCAAGCGCCATCTAC	1.58 RPM ratio (pull-down/input)

Sequence	binding signal
GATGATTGTTCTCCCAGCTGATGAATTTCTTATCTCGAGTAAACAAATTTTCCTAATCTTTCTGTTCAAGCGCCATCTAC	0.829 RPM ratio (pull-down/input)
GATGATTGTTCTCCCAGCTGATGAATTTCCTATATCGAGTAAACAAATTTTCCTAATCTTTCTGTTCAAGCGCCATCTAC	0.903 RPM ratio (pull-down/input)
GATGATTGTTCTCCCAGCTGATGAATTATTAATGTCGAGTAAACAAATTTTCCTAATCTTTCTGTTCAAGCGCCATCTAC	1.35 RPM ratio (pull-down/input)
GATGATTGTTCTCCCAGCTGATGAATTATTTTCATCGAGTAAACAAATTTTCCTAATCTTTCTGTTCAAGCGCCATCTAC	1.27 RPM ratio (pull-down/input)
GATGATTGTTCTCCCAGCTGATGAATTTAATTTGTCGAGTAAACAAATTTTCCTAATCTTTCTGTTCAAGCGCCATCTAC	1.25 RPM ratio (pull-down/input)
GATGATTGTTCTCCCAGCTGATGAATTAAACATATCGAGTAAACAAATTTTCCTAATCTTTCTGTTCAAGCGCCATCTAC	1.4 RPM ratio (pull-down/input)
GATGATTGTTCTCCCAGCTGATGAATTAGCCGTTTCGAGTAAACAAATTTTCCTAATCTTTCTGTTCAAGCGCCATCTAC	0.852 RPM ratio (pull-down/input)
GATGATTGTTCTCCCAGCTGATGAATTGTTTACCTCGAGTAAACAAATTTTCCTAATCTTTCTGTTCAAGCGCCATCTAC	2.65 RPM ratio (pull-down/input)
GATGATTGTTCTCCCAGCTGATGAATTATTATTTTCGAGTAAACAAATTTTCCTAATCTTTCTGTTCAAGCGCCATCTAC	3.1 RPM ratio (pull-down/input)
GATGATTGTTCTCCCAGCTGATGAATTCTGGGCTTCGAGTAAACAAATTTTCCTAATCTTTCTGTTCAAGCGCCATCTAC	0.843 RPM ratio (pull-down/input)
GATGATTGTTCTCCCAGCTGATGAATTGTCAACATCGAGTAAACAAATTTTCCTAATCTTTCTGTTCAAGCGCCATCTAC	2.76 RPM ratio (pull-down/input)
GATGATTGTTCTCCCAGCTGATGAATTGAGTGTATCGAGTAAACAAATTTTCCTAATCTTTCTGTTCAAGCGCCATCTAC	1.16 RPM ratio (pull-down/input)
GATGATTGTTCTCCCAGCTGATGAATTCAGACGTTCGAGTAAACAAATTTTCCTAATCTTTCTGTTCAAGCGCCATCTAC	0.787 RPM ratio (pull-down/input)
GATGATTGTTCTCCCAGCTGATGAATTTTAGCGCTCGAGTAAACAAATTTTCCTAATCTTTCTGTTCAAGCGCCATCTAC	0.826 RPM ratio (pull-down/input)
GATGATTGTTCTCCCAGCTGATGAATTCATCCACTCGAGTAAACAAATTTTCCTAATCTTTCTGTTCAAGCGCCATCTAC	0.832 RPM ratio (pull-down/input)
GATGATTGTTCTCCCAGCTGATGAATTGAAACGCTCGAGTAAACAAATTTTCCTAATCTTTCTGTTCAAGCGCCATCTAC	0.86 RPM ratio (pull-down/input)
GATGATTGTTCTCCCAGCTGATGAATTAATATTGTCGAGTAAACAAATTTTCCTAATCTTTCTGTTCAAGCGCCATCTAC	2.15 RPM ratio (pull-down/input)
